Test [1] concerns the target Lysosomal acid glucosylceramidase (Homo sapiens) (UniProt P04062). The test can be described thus: Glucocerebrosidase-p2 (AID 348; in the data active means potency below about 10 µM; further: potency means the concentration at half of the fitted maximal effect). The settings on record: purified GBA, blue fluorogenic substrate, 40 min. The gist of the method: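 Normal human glucocerebrosidase (0.2 nM) with blue fluorogenic substrate (80 uM final) in citrate/phosphate pH 5.9 with 10mM sodium taurocholate, 0.01% tween-20; 40 min RT, NaOH/glycine stop; fluorescence Ex 365/Em 440; AC50 from a titration from 0.6 nM upwards.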

Test [2] can be described thus: AP1 Signaling Pathway (AID 357).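 Further: ME-180 reporter cells stimulated with EGF at its EC50 level; on the % scale 0 is the no-effect control and ±100 the full control effect.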 The conditions noted are these: ME-180 AP-1-bla reporter, EGF-induced, beta-lactamase ratio, 5 h; at 7.69 µM (top of the series) unless noted. A digest of the protocol:
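A ratiometric CCF4 readout (405 nm excitation; 460 and 530 nm emission) quantified AP-1-driven beta-lactamase in ME-180 cells after 5 h with compound and EC50 EGF; AC50 values were derived for activators and inhibitors.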

Test [3] has as its target Cytochrome P450 1A2 (Homo sapiens) (UniProt P05177). The test can be described thus: p450-cyp1a2 (AID 410; calls by dose curve; further: potency means the concentration at half of the fitted maximal effect;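 on activity change, negative = inhibition: -100% = full effect of reference inhibitor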). The conditions noted are these: recombinant CYP1A2, luciferin-ME demethylation, luminescence; series mostly up to 11.4 µM. A digest of the protocol: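 Luminescent demethylation readout: Luciferin-ME (100uM, equal to Km) turned over by 20nM CYP1A2 for 60 min at room temperature after NADPH regeneration addition, following 10 min compound preincubation. Normalization used 57 uM furafylline as full inhibition.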

The nature of test [4]: NFAT Signaling Pathway (AID 444).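 Further: carbachol stimulus at about its EC50 of 1 µM final; on the % scale 0 is the no-effect control and ±100 the full control effect.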 The settings on record: Jurkat NFAT-bla M1, carbachol, beta-lactamase ratio, 5 h; at 7.69 µM (top of the series) unless noted. The gist of the method: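 Jurkat cells carrying an NFAT-driven β-lactamase reporter and co-transfected muscarinic M1 receptor were treated with compound plus carbachol (1 uM final, an EC50 level) for 5 h at 37 °C. CCF4 loading followed for 1 h at RT; 460/530 nm ratio gave %activity.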

Test [5] can be described thus: Stat Signaling Pathway (AID 446).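 Further: ME-180 cervical cancer cells given 40 pM IL-6 alongside compound; SIE-controlled beta-lactamase reporter measured as 460/530 nm FRET emission ratio; on the % scale 0 is the no-effect control and ±100 the full control effect.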 The conditions noted are these: ME-180 (cervical carcinoma) SIE beta-lactamase reporter, IL-6 stimulated, 5 h; at 7.69 µM (top of the series) unless noted. A digest of the protocol:
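Normalization used AC90 stimulation (300 pM IL-6) and AC90 inhibition (125 nM pan-JAK inhibitor at 40 pM IL-6). The underlying signal is SIE-driven beta-lactamase in ME-180 cells after 5 h IL-6 exposure with compound.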

Test [6] concerns the target Glucocorticoid receptor (Homo sapiens) (UniProt P04150). Kind of test: GR-GFP Redistribution (AID 450;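 active means compounds whose dose series gives a full or clear partial fitted curve of increased nuclear translocation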; further: potency means the concentration at half of the fitted maximal effect). The settings on record: U2OS GR-GFP nuclear translocation, laser cytometry, 2 h.
Test [7] shares this target. The test can be described thus: GR-EFC Redistribution (AID 451; calls by dose curve; further: potency means the concentration at half of the fitted maximal effect). The settings on record: CHO-K1 GR-EFC translocation, beta-gal luminescence, 2 h. A digest of the protocol: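 CHO-K1 cells stably expressing nuclear-localized β-gal enzyme acceptor and GR fused C-terminally to the enzyme donor fragment; ligand-driven nuclear translocation restores β-gal by complementation. Compounds titrated up to 46 uM final, 2 h at 37 °C; luminescence read.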

In test [8] the target is Mitogen-activated protein kinase 10 (Mus musculus) (UniProt Q61831). Kind of test: JNK3 AlphaScreen Assay (AID 530).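 Further: kinase came from lysate of stimulated human HepG2 cells; signal reports phosphorylation of biotinylated GST-cJun 1-79 at Ser73 with 10 µM ATP; on the % scale 0 is the no-effect control and ±100 the full control effect.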 The conditions noted are these: JNK3 lysate, c-Jun phosphorylation; series mostly up to 11.4 µM. The gist of the method:
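Phosphorylation of biotinylated GST-cJun(1-79) at Ser73 is measured by AlphaScreen proximity luminescence. Enzyme is JNK3 in HepG2 lysates activated with interleukin-1beta and tumor necrosis factor alpha; ATP is 10 uM final.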

In test [9] the target is 3',5'-cyclic-AMP phosphodiesterase 4B (Homo sapiens) (UniProt Q07343). The test can be described thus: qHTS Assay for Inhibitors of PDE-IV (AID 607; active means well fitted activation curve with a large enough effect in the main read-out, with a control signal flat, not every such curve was filed as active; further: % of control where 0% means no effect). The settings on record: HEK293 ACTOne CNG channel cells, membrane potential fluorescence; series mostly up to 22.9 µM. A digest of the protocol:
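HEK293 ACTOne cells with CNG channel (1000/well), endogenous PDE4; membrane potential dye, compounds up to 22.9 uM final. Fluorescence Ex 535/Em 590; RO 20-1724 (100 uM final) as reference.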

The target in test [10] is Cytochrome P450 2C19 (Homo sapiens) (UniProt P33261). Kind of test: qHTS Assay for Inhibitors and Substrates of Cytochrome P450 2C19 (AID 899; active means well fitted inhibition curve with a large enough effect; further: nearly all actives have a fitted effect of over 60% in size; further: potency means the concentration at half of the fitted maximal effect). The conditions noted are these: recombinant CYP2C19, luciferin-H EGE luminescence; series mostly up to 11.4 µM. A digest of the protocol:
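Human CYP2C19 (5nM) with Luciferin-H EGE at 10uM (its KM) in 50mM KPO4 was preincubated with compound for 10 min at 37C. NADPH regeneration started a 60 min 37C reaction. Luciferin was read by luminescence, normalized to 57uM ketoconazole.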

Unmarked numbers belong to inactive results. Inconclusive results are not listed. Calls of active or inactive are those of the source. Unless noted, the call rests on the fitted dose curve; in most records, active means well fitted curve in either direction with a large enough effect (not every such curve was filed as active); inconclusive means small, poorly fitted or top-dose-only effect, or another doubt; inactive means flat fitted curve, though single readings scatter.

Among the data in PubChem BioAssay (NCATS) are Potency, activity change, negative = inhibition and activity, negative = inhibition values, retold here.

Chain of Cytochrome P450 2C19 (Homo sapiens) (P33261 whole entry, looked up): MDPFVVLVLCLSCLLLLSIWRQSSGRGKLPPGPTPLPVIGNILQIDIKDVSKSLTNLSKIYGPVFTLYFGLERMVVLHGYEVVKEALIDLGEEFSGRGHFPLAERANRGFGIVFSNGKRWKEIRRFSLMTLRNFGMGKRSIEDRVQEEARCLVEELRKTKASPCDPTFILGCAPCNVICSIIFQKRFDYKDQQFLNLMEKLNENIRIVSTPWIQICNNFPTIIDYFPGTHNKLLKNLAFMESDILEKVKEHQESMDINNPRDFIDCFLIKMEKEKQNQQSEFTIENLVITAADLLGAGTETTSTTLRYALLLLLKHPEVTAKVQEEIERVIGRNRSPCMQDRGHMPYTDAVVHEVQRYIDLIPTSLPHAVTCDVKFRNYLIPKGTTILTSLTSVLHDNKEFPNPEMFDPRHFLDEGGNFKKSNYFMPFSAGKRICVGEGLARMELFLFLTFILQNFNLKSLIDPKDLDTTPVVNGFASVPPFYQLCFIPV
Chain of Cytochrome P450 1A2 (Homo sapiens) (P05177 whole entry, looked up): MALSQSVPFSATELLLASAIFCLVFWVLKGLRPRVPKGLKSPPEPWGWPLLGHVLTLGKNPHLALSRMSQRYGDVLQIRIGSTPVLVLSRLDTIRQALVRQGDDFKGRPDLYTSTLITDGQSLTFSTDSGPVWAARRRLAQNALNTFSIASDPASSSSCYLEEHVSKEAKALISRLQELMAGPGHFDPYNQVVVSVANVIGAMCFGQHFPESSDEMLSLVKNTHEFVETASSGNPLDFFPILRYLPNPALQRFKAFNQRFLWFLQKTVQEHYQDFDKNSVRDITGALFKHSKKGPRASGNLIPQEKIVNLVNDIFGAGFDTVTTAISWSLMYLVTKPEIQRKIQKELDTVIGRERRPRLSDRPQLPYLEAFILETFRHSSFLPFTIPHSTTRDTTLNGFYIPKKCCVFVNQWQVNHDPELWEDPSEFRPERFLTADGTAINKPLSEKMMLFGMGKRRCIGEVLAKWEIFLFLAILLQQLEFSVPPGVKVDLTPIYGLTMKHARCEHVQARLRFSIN
Chain of Glucocorticoid receptor (Homo sapiens) (P04150 whole entry, looked up, the tested form may be a part): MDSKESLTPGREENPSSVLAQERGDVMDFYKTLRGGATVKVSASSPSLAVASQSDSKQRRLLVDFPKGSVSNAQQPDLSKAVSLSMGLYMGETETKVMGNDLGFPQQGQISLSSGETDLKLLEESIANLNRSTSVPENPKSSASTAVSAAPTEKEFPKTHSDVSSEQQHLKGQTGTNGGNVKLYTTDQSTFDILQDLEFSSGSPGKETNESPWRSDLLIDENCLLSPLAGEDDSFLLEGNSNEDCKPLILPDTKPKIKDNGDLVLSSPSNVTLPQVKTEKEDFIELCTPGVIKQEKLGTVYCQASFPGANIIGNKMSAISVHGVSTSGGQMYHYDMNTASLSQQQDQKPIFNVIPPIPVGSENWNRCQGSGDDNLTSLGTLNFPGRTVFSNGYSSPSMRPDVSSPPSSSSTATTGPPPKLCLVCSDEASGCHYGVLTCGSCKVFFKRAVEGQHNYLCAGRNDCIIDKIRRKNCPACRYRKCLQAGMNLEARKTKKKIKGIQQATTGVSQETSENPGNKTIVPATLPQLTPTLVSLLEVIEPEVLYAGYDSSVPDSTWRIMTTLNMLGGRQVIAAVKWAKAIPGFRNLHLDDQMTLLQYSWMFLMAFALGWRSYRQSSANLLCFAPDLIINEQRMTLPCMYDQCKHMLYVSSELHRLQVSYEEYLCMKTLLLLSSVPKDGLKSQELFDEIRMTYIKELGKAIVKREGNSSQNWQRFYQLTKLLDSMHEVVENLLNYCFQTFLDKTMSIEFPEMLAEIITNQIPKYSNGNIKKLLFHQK
Chain of Lysosomal acid glucosylceramidase (Homo sapiens) (P04062 whole entry, looked up): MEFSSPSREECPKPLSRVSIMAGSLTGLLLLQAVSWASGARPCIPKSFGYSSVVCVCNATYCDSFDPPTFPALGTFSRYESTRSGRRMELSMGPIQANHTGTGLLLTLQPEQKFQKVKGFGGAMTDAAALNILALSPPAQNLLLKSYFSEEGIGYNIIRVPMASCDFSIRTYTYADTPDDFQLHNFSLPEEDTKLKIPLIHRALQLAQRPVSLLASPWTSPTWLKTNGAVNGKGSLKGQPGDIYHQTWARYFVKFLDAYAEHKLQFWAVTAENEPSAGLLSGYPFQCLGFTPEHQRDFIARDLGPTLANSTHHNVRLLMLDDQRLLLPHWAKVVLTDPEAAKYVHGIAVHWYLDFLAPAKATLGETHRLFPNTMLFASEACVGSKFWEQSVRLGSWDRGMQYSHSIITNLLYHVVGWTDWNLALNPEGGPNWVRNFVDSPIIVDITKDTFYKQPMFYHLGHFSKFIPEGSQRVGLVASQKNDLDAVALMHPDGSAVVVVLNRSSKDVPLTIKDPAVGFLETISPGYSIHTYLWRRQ
Chain of 3',5'-cyclic-AMP phosphodiesterase 4B (Homo sapiens) (Q07343 whole entry, looked up): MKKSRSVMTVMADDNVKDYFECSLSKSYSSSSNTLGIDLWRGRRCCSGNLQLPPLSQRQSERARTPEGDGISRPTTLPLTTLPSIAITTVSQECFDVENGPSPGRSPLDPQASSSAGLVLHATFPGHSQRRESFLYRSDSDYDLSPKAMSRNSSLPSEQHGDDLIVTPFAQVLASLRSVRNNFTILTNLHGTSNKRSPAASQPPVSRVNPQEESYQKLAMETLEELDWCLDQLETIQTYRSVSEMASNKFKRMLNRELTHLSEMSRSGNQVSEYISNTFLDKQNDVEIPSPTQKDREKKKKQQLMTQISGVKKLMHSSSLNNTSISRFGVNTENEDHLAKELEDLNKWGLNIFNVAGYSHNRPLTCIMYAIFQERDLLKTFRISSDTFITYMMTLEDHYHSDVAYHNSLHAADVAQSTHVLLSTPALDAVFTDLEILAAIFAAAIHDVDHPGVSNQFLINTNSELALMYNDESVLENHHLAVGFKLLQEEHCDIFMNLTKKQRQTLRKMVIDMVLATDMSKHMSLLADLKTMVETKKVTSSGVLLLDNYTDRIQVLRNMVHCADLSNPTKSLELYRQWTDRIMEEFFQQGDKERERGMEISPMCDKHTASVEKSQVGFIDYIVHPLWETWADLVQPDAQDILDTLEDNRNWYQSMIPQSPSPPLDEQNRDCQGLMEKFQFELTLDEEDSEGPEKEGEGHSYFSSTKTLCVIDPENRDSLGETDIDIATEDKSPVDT

On to `c1ccc2c(c1)c1ccccc1n2Cn1c2ccccc2c2ccccc21`, for which the Potency is more than 11.4 µM in test [1]; 0.251 µM (active) in test [3]; more than 46 µM in test [6]; more than 9.22 µM in test [7]; 0.398 µM (active) in [10]. The results for the activity change, negative = inhibition in test [2] and in test [4] were 10.8% and -5.02%, respectively. In addition, the activity, negative = inhibition in test [5] is 8.5%. Also, the Potency result in [8] and in test [9] was “inactive” throughout.
Regarding `CC(C)(C)COS(=O)OCC(C)(C)C`, the Potency in test [1] was more than 11.4 µM; in [6], more than 46 µM; in [7] it was more than 9.22 µM. The activity change, negative = inhibition was -7.58% in test [2] and 3.4% in test [4]. For the same compound, the Potency entry in test [3], in test [8], in test [9] and in [10] was “inactive” in each case. Further, the activity, negative = inhibition in [5] was 13.1%.
`C=C1CCO[C@@]2([C@H](O)[C@@](C)(O)CO)NC(=O)[C@]1(O)NC2=O`: the Potency is more than 11.4 µM in [1], more than 46 µM in test [6] and more than 9.22 µM in [7]. The figures for the activity change, negative = inhibition in [2], in test [3] and in [4] were 5.8%, -4% [at 2.29 µM] and -4.59%, respectively. In test [5], the activity, negative = inhibition was 2.56%. Besides, the Potency result in test [8], in test [9] and in [10] was “inactive” throughout.
As for `COc1ccc2nc(NCN3C(=O)c4ccccc4C3=O)sc2c1`, the Potency is more than 11.4 µM in test [1]; 3.98 µM (active) in test [3]; more than 46 µM in [6]; more than 9.22 µM in test [7]; 2.51 µM (active) in test [10]. Further, the activity change, negative = inhibition was 2.48% in test [2] and -16% in test [4]. In test [5], the activity, negative = inhibition is 10.9%. Further, the Potency result in test [8] and in [9] was “inactive” in each case.
`CC(C)C(O)(C(C)C)C(C)C`: the results for the Potency in [1], in test [6] and in test [7] were more than 11.4 µM, more than 46 µM and more than 9.22 µM, respectively. The activity change, negative = inhibition in test [2] is 7.29%; in [4], 3.44%. Moreover, the Potency entry in test [3], in test [8], in [9] and in [10] was “inactive” each time. The activity, negative = inhibition in test [5] is 13.2%.
Regarding `O=C(O)c1ccc(S(=O)(=O)N=Nc2c(O)[nH]c3ccccc23)cc1`, the Potency in [1] is more than 11.4 µM; in test [6], more than 46 µM; in [7], more than 9.22 µM. Also, the activity change, negative = inhibition in [2] is -0.32%; in test [4], 4.27%. In addition, the Potency result in [3], in test [8], in [9] and in test [10] was “inactive” each time. For the same compound, the activity, negative = inhibition in [5] is 21.1%.
As for `NC(=O)c1csc(-c2ccc(CO)o2)n1`, the values for the Potency in test [1], in test [6] and in test [7] were more than 11.4 µM, more than 46 µM and more than 9.22 µM, respectively. Moreover, the activity change, negative = inhibition was -2.81% in test [2] and 10.7% in test [4]. Moreover, the Potency result in [3], in [8], in test [9] and in [10] was “inactive” throughout. In addition, in test [5], the activity, negative = inhibition was 13.2%.
With `Cc1ccc([C@@]2(C)CC/C(=N/N=C3\CC[C@](C)(c4ccc(C)c(C)c4)c4cc(C)c(C)cc43)c3cc(C)c(C)cc32)cc1C`, the Potency is more than 11.4 µM in [1], more than 46 µM in [6] and more than 9.22 µM in test [7]. Also, the activity change, negative = inhibition was 5.94% in test [2] and 7.12% in [4]. Further, the Potency entry in test [3], in test [8], in [9] and in test [10] was “inactive” throughout. Besides, the activity, negative = inhibition in test [5] was 4.03%.
As to `Clc1ccccc1C(Nc1ncccn1)Nc1ncccn1`, the Potency in test [1] is more than 11.4 µM; in [6] it was more than 46 µM; in test [7] it was more than 9.22 µM. Besides, the activity change, negative = inhibition is 4.25% in test [2] and 3.12% in test [4]. Also, the Potency entry in [3], in test [8], in test [9] and in [10] was “inactive” throughout. Besides, the activity, negative = inhibition in test [5] is 3.77%.
`CN(C)CCN(c1ccccn1)c1ccccn1`: the Potency in test [1] is more than 11.4 µM; in [6], more than 46 µM; in [7] it was more than 9.22 µM. Moreover, the figures for the activity change, negative = inhibition in test [2] and in [4] were 11.2% and 7.47%, respectively. For the same compound, the Potency result in [3], in test [8], in [9] and in [10] was “inactive” in each case. In addition, the activity, negative = inhibition in test [5] is 11.4%.
For the compound `OC[C@@H]1O[C@@H](O)[C@H](N=Cc2ccc3c(c2)OCO3)[C@@H](O)[C@@H]1O`, the figures for the Potency in test [1], in test [6] and in [7] were more than 11.4 µM, more than 46 µM and more than 9.22 µM, respectively. The activity change, negative = inhibition in test [2] was 5.99%; in test [3] it was -24.4% [at 2.29 µM]; in [4] it was 3.26%. Besides, the activity, negative = inhibition in test [5] is 2.95%. Besides, the Potency entry in test [8], in test [9] and in [10] was “inactive” in each case.
`Clc1ccc(-c2nnc(-c3cccc4ccccc34)o2)cc1Cl`: the Potency was more than 11.4 µM in [1], 2 µM (active) in test [3], more than 46 µM in test [6] and more than 9.22 µM in [7]. The results for the activity change, negative = inhibition in [2] and in test [4] were -2.21% and 18.6%, respectively. Besides, the activity, negative = inhibition in test [5] is 10.3%. The Potency entry in test [8], in test [9] and in test [10] was “inactive” throughout.
As for `CC(=O)OC(C)(C)N=Nc1ccc(Br)cc1`, the Potency was more than 11.4 µM in test [1]; 3.16 µM (active) in [3]; more than 46 µM in test [6]; more than 9.22 µM in test [7]; 1.26 µM (active) in test [10]. Moreover, the values for the activity change, negative = inhibition in test [2] and in test [4] were -5.95% and 14.8%, respectively. The activity, negative = inhibition in test [5] is 2.84%. Also, the Potency result in test [8] and in test [9] was “inactive” each time.
`O=C(O)C/C(=C\c1ccco1)C(=O)O`: the Potency in test [1] was more than 11.4 µM; in test [6], more than 46 µM; in [7], more than 9.22 µM. For the same compound, the activity change, negative = inhibition in [2] was 8.65%; in test [3], -11.8% [at 2.29 µM]; in test [4], 9.1%. The activity, negative = inhibition in [5] is 7.2%. In addition, the Potency result in [8], in [9] and in test [10] was “inactive” each time.
Regarding `Cn1c([N+](=O)[O-])cnc1CN1CCN(CCO)CC1`, the Potency in test [1] was more than 11.4 µM; in [6] it was more than 46 µM; in test [7], more than 9.22 µM. Besides, the results for the activity change, negative = inhibition in test [2], in test [3] and in test [4] were 11%, 9.2% [at 2.29 µM] and 2.86%, respectively. Besides, in test [5], the activity, negative = inhibition was 10.3%. In addition, the Potency entry in [8], in test [9] and in [10] was “inactive” each time.
